{"source": "PubChem BioAssay (NCI)", "note": "This is part of a sample that, as a whole, favours compounds with a hit. Of some 83,000 tested, about 20% had one in any assay.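 Method: cells in 96-well plates; compound added at one concentration; 48 h incubation; percent growth measured; values under 10 scored active.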 A number with no mark means an inactive call. The source made the active and inactive calls.", "data": [{"tested_on": "HT29 colon", "assay": "NCI-60 one-dose screen, 48 h (100 = growth as untreated, 0 = no growth, -100 = all killed)", "details": "10 µM unless noted", "values": [{"smiles": "O=C(Nc1ccc2c(c1)C(=O)c1ccccc1-2)c1ccccc1", "growth": "35.8%"}, {"smiles": "COc1ccc(CNC(=O)c2c(C)n([O-])c3ccc(OC)cc3[n+]2=O)cc1", "growth": "93.2%"}, {"smiles": "N#CC(C#N)C(C#N)C#N", "growth": "97%"}, {"smiles": "CC[N+](CCCCCCCCCC[N+](CC)(c1ccccn1)c1ccccn1)(c1ccccn1)c1ccccn1", "growth": "-34% (active)"}, {"smiles": "CCCCCCCSc1ncnc2[nH]ncc12", "growth": "89.3%"}, {"smiles": "CC(C)N(Cc1ccccc1)c1c(S)ssc1=S", "growth": "3.11% (active)"}, {"smiles": "O=C(NCCNC(=O)Oc1cccc2ccccc12)Oc1cccc2ccccc12", "growth": "108%"}, {"smiles": "Cc1[nH]c(=O)[nH]c(=O)c1CCSSCCc1c(C)[nH]c(=O)[nH]c1=O", "growth": "99.2%"}, {"smiles": "CC(C)N(Cc1ccccc1)c1c(Cl)ssc1=O", "growth": "100%"}, {"smiles": "COc1cnc2c(c1)C(=O)c1c-2n(CCCN2CCCC2)c(=O)c2cc(F)ccc12", "growth": "-31.2% (active)"}, {"smiles": "CSc1nc(-c2ccc(O)cc2O)c2c(=O)[nH]c(Nc3ccc(S(=O)(=O)Nc4nc(C)cc(C)n4)cc3)nc2n1", "growth": "113%"}, {"smiles": "c1ccc(COc2ccc(Nc3ncnc4c3cnn4-c3ccccc3)cc2)cc1", "growth": "116%"}, {"smiles": "O=C1/C(=C/c2ccc(F)cc2)Cc2ccccc21", "growth": "91%"}, {"smiles": "CC[n+]1c(/C=C/c2ccc(N3CCCC3)cc2)cccc1/C=C/c1ccc(N2CCCC2)cc1", "growth": "-82.9% (active)"}, {"smiles": "ICCC(c1ccccc1)(c1ccccc1)c1ccccc1", "growth": "2.63% (active)"}, {"smiles": "O=c1[nH]c(SCc2ccccc2)nc2nc(Nc3ccc(NC(=S)Nc4ccccc4)cc3)nc(-c3ccc(O)cc3O)c12", "growth": "115%"}]}]}
